# HT1080NT lethal: kills 2HG-producing HT-1080-NT fibrosarcoma cells | HT-1080-NT fibrosarcoma viability, CellTiter-Glo ATP luminescence, 48 h | Potency, µM (highest dose often 46.1 µM), for inactives: at the top dose activity, negative = less viability, most hits filed as cytotoxic | 1.6% of 360,000 active | AID 686970;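 also: NT is the 2HG producing partner of a matched IDH1 knockdown line; potency is read from the fitted curve at half-maximal effect; 0% = DMSO-treated cells and -100% = media-only wells without cells; nearly all actives have a fitted effect of over 55% in size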
#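 Read-out is CellTiter-Glo luminescence after 10 minutes at room temperature, following 48 hours' compound treatment of HT-1080-NT cells (750 cells/well, RPMI, 5% FBS, 37 degrees C).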
# IL1B secr inh: inflammasome signaling inhibition, IL-1 beta readout; THP-1 LPS/ATP IL-1B secretion, AlphaLISA, 16 h; stronger effect = lower value; activity change, % at 57.5 µM; 4.7% of 360,000 active; AID 743279; in the data active = activity change below about -50%; inconclusive = mostly about -30% to -49%
#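 THP-1 cells pretreated 1 hr with compounds (up to 57.5 uM final), then stimulated with LPS (250 ng/mL final) plus ATP (1.25 mM final); secreted IL-1B measured by AlphaLISA after 16 hr, decreased signal indicating inhibition.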
# uPA surface inh: cell surface uPA generation inhibition; cell surface uPA generation assay, qHTS; Potency, µM (series often up to 38.3 µM), for inactives: top-dose activity change, negative = inhibition, hits mostly inhibitors; 0.31% of 330,000 active; AID 540303; active = well fitted inhibition curve with a large enough effect; inconclusive = small, poorly fitted or top-dose-only effect; inactive = no such curve, though single readings can be large or run the other way; tested in mouse RAW 264.7 cells; also: potency is read from the fitted curve at half-maximal effect; nearly all actives have a fitted effect of over 55% in size
# HT1080 IDH1KD tx: HT-1080 IDH1 knockdown cell toxicity (counter line). Potency, µM (titrated, usually from 46.1 µM), inactives show top-dose activity, negative = toxicity, usual class: cytotoxic. HT-1080 IDH1 knockdown viability, ATP luminescence, 48 h. 2% of 360,000 active. AID 686971;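 also: potency is read from the fitted curve at half-maximal effect; 0% = DMSO wells and -100% = cell-free medium wells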
#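 In this qHTS, HT-1080 cells depleted of IDH1 are exposed for 48 h at 37 °C to compound titrations. Toxicity is scored from CellTiter-Glo luminescence, with DMSO as full viability and medium alone as none.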
# DT40 TDP1 CPT: DT40-hTDP1 cell growth loss with CPT. chicken DT40 Tdp1-/-;hTDP1 cells + 20 nM CPT, ATP luminescence, 48 h. Potency, µM (doses to about 46.2 µM), for the others: at the highest dose activity change, negative = growth inhibition, actives largely listed as inhibitors. 12% of 420,000 active. AID 686979; also: potency is read from the fitted curve at half-maximal effect; nearly all actives have a fitted effect of over 55% in size
#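 Chicken DT40 Tdp1-/- cells stably complemented with human TDP1 were seeded at 400 cells/well in medium containing 20 nM camptothecin, exposed to pin-transferred compounds, and grown at 37 °C for at least 48 hr. Viability was read as ATP luminescence.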
# TDP1 cell noCPT: qHTS for Inhibitors of human tyrosyl-DNA phosphodiesterase 1 (TDP1): qHTS in cells in absence of CPT. 15% of 420,000 active. Potency, µM (doses to about 46.2 µM), for inactives: at the highest dose activity change, negative = growth inhibition, most hits filed as inhibitors. DT40 Tdp1-/- hTDP1 cells, no CPT, ATP luminescence, 48 h; also: potency is read from the fitted curve at half-maximal effect; nearly all actives have a fitted effect of over 55% in size
#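 Compound effects on proliferation are scored in DT40 Tdp1-/-;hTDP1 cells in the absence of CPT. ATP levels (CellTiter-Glo luminescence) are recorded after a ≥48 hr, 37 °C incubation.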
# Numbers without * were called inactive; ? = inconclusive; / = not tested or not shown. This is a sample that favours compounds with a hit; in the whole collection about 19% have one here. Unless noted, calls follow the shape of the dose curve; as a rule, active = well fitted curve in the direction sought with a large enough effect; inconclusive = small, poorly fitted or top-dose-only effect, or another doubt; inactive = no such curve, though single readings can be large; an effect the other way counts as inactive or inconclusive. Unless noted, % is scaled to controls: 0 for no effect and ±100 for the full control effect.
SMILES,HT1080NT lethal,IL1B secr inh,uPA surface inh,HT1080 IDH1KD tx,DT40 TDP1 CPT,TDP1 cell noCPT
O=c1oc2ccccc2cc1-c1cn2ccccc2n1,25.9µM*,26.9,-19.7%,23.1µM*,?,?
Oc1ccc(N=Nc2cccc(C(F)(F)F)c2)cc1C=Nc1ccc(N2CCOCC2)cc1,-3.1%,41.7,3.4%,-1.3%,23.1µM*,18.4µM*
COc1ccc(N=C2C(=Nc3ccc(OC)cc3)N(c3ccc(OC)cc3)C(=S)N2C(=O)c2ccc(OC)cc2)cc1,-6.1%,?,2.0%,0.7%,?,18.4µM*
Cc1ccc(NC(=O)Cn2c(=O)n(-c3ccc(C)cc3)c(=O)c3c2cnn3C)cc1,/,/,/,/,-11.7%,-0.7%
Cc1ccc2nc(-c3cccc(Br)c3)c(Cc3ccccc3C(F)(F)F)n2c1,5.4%,49.8,/,3.9%,-29.3%,?
CC1CCc2nc3ncn(Cc4ccc(Cl)cc4)c(=O)c3cc2C1 (stereo not given),/,/,/,/,18.4µM*,23.1µM*
CC(=O)N1c2ccc(S(=O)(=O)N3CCC(C(=O)NCc4ccc(Cl)cc4)CC3)cc2CC1C (stereo not given),-22.8%,4.9,-4.3%,-2.8%,18.4µM*,?
COc1cccc(NC(=O)c2ccc3nc(C)c(N(C)Cc4ccc(NC(C)=O)cc4)n3c2)c1,5.0%,-19.0,/,2.7%,?,-29.2%
CCNC(=S)NC1CC2CCC(C1)N2Cc1ccccc1 (stereo not given),-3.5%,-1.1,-14.5%,-2.9%,-21.8%,-14.9%
COc1cc(NC(=O)Cc2c(C(=O)O)c(C)cn2C)cc(OC)c1,/,/,/,/,7.6%,-11.1%
Cc1ccc([C@H]2C(C(=O)O)=CCN2S(=O)(=O)c2ccc(C)cc2)cc1,-1.0%,38.7,/,17.8%,0.2%,-10.4%
Cc1ccc(N=c2c([N+](=O)[O-])nn(-c3ccc4c(c3)OCCO4)n2O)cc1F,-12.6%,-12.5,-3.7%,0.6%,?,?
CC(=O)c1ccc(N=c2scc(C)n2C(C)C)cc1,13.8%,-13.9,6.5%,15.4%,-28.7%,?
Cc1cccc(N2CCN(C(=S)NC3CCCCC3)CC2)c1C,-2.9%,0.0,2.3%,-6.2%,?,16.4µM*
Cc1ccc(S(=O)(=O)c2ccc(C)cc2)cc1,5.9%,-0.6,9.4%,1.2%,0.6%,-12.2%
CC(CCc1ccccc1)NC(=O)C1CCN(S(=O)(=O)c2ccc(F)cc2)CC1 (stereo not given),5.8%,-63.3*,-15.5%,-12.3%,-12.8%,-7.2%
COc1cccc(/C=N/NC(=O)c2cc3cc([N+](=O)[O-])ccc3s2)c1O,4.11µM*,76.9,-3.5%,2.91µM*,0.92µM*,0.461µM*
CCN(Cc1nc2ccccc2c(=O)[nH]1)C(=O)c1cc(C2CC2)nn1-c1ccccc1,-0.8%,6.9,6.5%,-7.3%,?,?
COc1ccc2c(CNCc3ccc(Cl)cc3)c(C(=O)O)n(Cc3ccccc3C)c2c1,/,/,/,/,2.31µM*,1.16µM*
CC1=Nc2cc(C(=O)NC3CCCCC3)ccc2Sc2ccc(Cl)cc21,/,/,/,/,0.82µM*,1.03µM*
CC(=O)Nc1ccc(C(=O)CN2C(=O)CSC2=O)cc1,-0.7%,-6.4,-4.4%,15.0%,11.7%,12.7%
CCOc1ccc(S(=O)(=O)N(C(=O)c2ccco2)c2cc3sc(=O)oc3c3ccccc23)cc1,?,-94.8*,-2.6%,-27.0%,18.4µM*,?
CCOC(=O)c1c(C)[nH]c(C(=O)OCC(=O)N2c3ccccc3CC2C)c1C (stereo not given),-23.3%,?,6.4%,-22.7%,?,18.4µM*
COc1ccc(CCNc2ncnc3c2c(-c2ccccc2)cn3-c2cccc(Cl)c2)cc1OC,/,/,/,/,7.31µM*,9.2µM*
Cc1cccc(C)c1NC(=O)C1(C)CSCC(=O)N1CCOc1ccccc1 (stereo not given),1.0%,0.9,/,0.8%,13.6%,-25.5%
